Results filed as inconclusive are left out. Where a call stands in place of a potency, no number is given. Calls of active or inactive are those of the source. Calls follow the shape of the dose curve; as a rule, active = well fitted cell-killing curve with a large enough effect in the repeat runs; inconclusive = weak or mixed curves; inactive = flat fitted curve, though single readings scatter.

The source of these data is PubChem BioAssay (Tox21).

This test is described as follows: qHTS assay to identify small molecule antagonists of the estrogen related receptor (ERR) signaling pathway from Tox21 library - cell viability counter screen (AID 1224834). Also: nearly all actives have a fitted effect of over 30% in size. As to conditions: ERR reporter cells viability, CellTiter-Fluor, 17.5 h; series mostly up to 92.4 µM. The source says: National Center for Advancing Translational Sciences [NCATS]
NIH Chemical Genomics Center [NCGC]
U.S. Environmental Protection Agency [EPA]
National Institutes of Environmental Health Sciences [NIEHS]
National Toxicology Program [NTP]
U.S. Food and Drug Administration [FDA]
Estrogen related receptors (ERRs), the first orphan nuclear receptors discovered, play an important role in the control of cellular energy metabolism. ERRs are required for high-energy production in response to the environmental challenges. ERR-alpha was also identified as an adverse marker for breast cancer progression; ERR-alpha-positive tumors have a poor prognosis. To screen and to identify environmental compounds that perturb the ERR signaling pathways could provide valuable information for potential therapeutic or preventive measures in the treatment of metabolic disease. To differentiate true ERR antagonists or agonist from cytotoxic substances, the assay is multiplexed with cell viability assay.
Tox21 Assay Protocol Summary:
The ERR cells were dispensed at 2,000 cells/5 ul/well in 1536-well white plates using a Multidrop dispenser. After the assay plates were incubated at a 37 C/5% CO2 incubator for 6 hours, 23 nL of compounds dissolved in DMSO, positive and negative controls or DMSO only was transferred to the assay plate by a pin tool. The plates were incubated at 37 C for 17.5 hours. 1 ul/well of CellTiter-Fluor reagent was added into the assay plates using a Flying Reagent Dispenser. After 30-minute incubation at 37 C/5% CO2, the fluorescence intensity in the plates was measured using a ViewLux plate reader.
As to `CCN(CCO)c1cccc(C)c1`, the Potency result is “inactive”.
The same measure for `CCC(C)(C)C1CCC(=O)CC1`: “inactive”.
For the compound `NS(=O)(=O)c1ccccc1OC(F)(F)F`, the Potency result was “inactive”.
Turning to `O=S(=O)(O)c1cc(O)ccc1O`, the Potency result was “inactive”.
For the compound `Cc1cccc(NC(=S)N(C)C)c1`, the Potency entry was “inactive”.
Take `Nc1ccnc(=O)[nH]1`: the Potency entry was “inactive”.
As to `CCOC(=O)CCCCCCCCC(=O)OCC`, the Potency entry is “inactive”.
`CNCc1ccccc1`: the Potency entry was “inactive”.
Consider `NC(=O)NNC(N)=O`, for which the Potency result was “inactive”.
On to `C=CCOCC(O)CCl` (stereo not given), for which the Potency entry is “inactive”.
For `CCCC(C)CC` (stereo not given) the value was “inactive”; for `Nc1nc(=O)n([C@@H]2O[C@H](CO)[C@@H](O)[C@@H]2F)cc1I`, “inactive”; for `CC(=O)Nc1ccc(C)cc1`, “inactive”.
The same measure for `CC(C)(C)c1ccc(C=O)cc1`: “inactive”.
Consider `Cc1ccc2c(c1)c1c3n2CCNC3CCC1` (stereo not given), for which the Potency result is “inactive”.
Regarding `CCS(=O)(=O)CCn1c([N+](=O)[O-])cnc1C`, the Potency result was “inactive”.
In the case of `CCCCOC(=O)C(=O)OCCCC`, the Potency entry is “inactive”.
Take `O=C(O)C(=O)Nc1cccc(-c2nn[nH]n2)c1`: the Potency result was “inactive”.
For `Nc1ccc(C(=O)OCC(O)CO)cc1` (stereo not given), the Potency result was “inactive”.
In the case of `C[C@H]1O[C@H](O[C@H]2[C@H](O)[C@@H](O)[C@@H](O[C@H]3[C@H](O)[C@@H](O)[C@H](O)O[C@@H]3CO)O[C@@H]2CO)[C@H](O)[C@@H](O)[C@@H]1N[C@H]1C=C(CO)[C@@H](O)[C@H](O)[C@H]1O`, the Potency result was “inactive”.
`Cc1cc(O)c2c(c1)C(=O)c1cccc(O)c1C2=O`: the Potency result is “inactive”.
For `CCCO` the value was “inactive”; for `CCCOCCOCCOCCO`, “inactive”; for `C=C(C)C(=O)OC`, “inactive”.
On to `Cc1nc([N+](=O)[O-])cn1-c1ccc([N+](=O)[O-])cc1`, for which the Potency entry is “inactive”.
For `CCCCCCCC[Si](OCC)(OCC)OCC` the value was “inactive”; for `CCC(C)N` (stereo not given), “inactive”; for `O=C(O)CCNC(=O)c1ccccc1`, “inactive”.
For `CCCCC(C)C(=O)O` (stereo not given) the value was “inactive”; for `CC(C)CCC(=O)CCC(C)C`, “inactive”.
For `CCOC(=O)CCc1ccccc1` the value was “inactive”.
Take `CC(=O)c1ccc(OCC(=O)N2CCCCC2)cc1`: the Potency entry was “inactive”.
For `CCc1nccnc1C` the value was “inactive”.
For `CC(=O)Nc1ncc([N+](=O)[O-])s1` the value was “inactive”.
For `CCOC(=O)OCC/C(SC(=O)OCC)=C(\C)N(C=O)Cc1cnc(C)nc1N` the value was “inactive”.
Consider `CCCCCCCCOC(C)=O`, for which the Potency entry was “inactive”.
For `CCC1Nc2cc(Cl)c(S(N)(=O)=O)cc2S(=O)(=O)N1` (stereo not given) the value was “inactive”; for `CC(C)COC(=O)/C=C/c1ccccc1`, “inactive”; for `C[Si]1(C)N[Si](C)(C)N[Si](C)(C)N1`, “inactive”.
The same measure for `CCOC(=O)C(C)(C)C`: “inactive”.
